Each structure is given as a SMILES string. ± gives the standard deviation of the averaged measurements.

Our source for the relative enzymatic activity values is the supplement of paper PMC9446081.

This test addresses T1, MurF (UniProt P11880).
T1 sequence (whole entry): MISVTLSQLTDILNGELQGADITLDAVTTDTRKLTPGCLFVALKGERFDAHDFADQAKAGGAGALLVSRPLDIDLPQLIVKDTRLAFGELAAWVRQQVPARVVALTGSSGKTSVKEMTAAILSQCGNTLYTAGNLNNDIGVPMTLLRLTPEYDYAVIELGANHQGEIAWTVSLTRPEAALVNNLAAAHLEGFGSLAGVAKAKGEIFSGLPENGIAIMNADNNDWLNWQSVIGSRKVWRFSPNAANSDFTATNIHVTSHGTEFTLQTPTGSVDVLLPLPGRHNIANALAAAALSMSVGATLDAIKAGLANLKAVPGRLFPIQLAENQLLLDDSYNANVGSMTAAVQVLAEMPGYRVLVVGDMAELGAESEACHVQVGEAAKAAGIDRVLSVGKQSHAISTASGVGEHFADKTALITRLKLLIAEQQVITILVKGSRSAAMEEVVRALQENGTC
Nature of the test: relative enzymatic activity vs untreated control (fraction); higher = less inhibition. The note with it: 100 µM; incubation time: 2 h at 37 C. The protocol: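 In vitro enzymatic inhibition assays (ProFoldin kits) for 12 purified essential E. coli enzymes or complexes, each treated with 218 active antibacterial compounds at 100 µM for 2 h at 37°C. Read-outs were fluorescence or absorbance (phosphate detection, dye binding), converted to activity via standard curves and expressed relative to untreated DMSO controls.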
Turning to `CN(C)[C@@H]1C(=O)[C@H](C(N)=O)C(=O)[C@@]2(O)C(=O)[C@@H]3C(=O)c4c(O)cccc4[C@@](C)(O)[C@H]3C[C@@H]12`, the relative enzymatic activity was 0.998 ± 0.19. The compound `C[CH2][Hg][S]c1ccccc1C(=O)[O-].[Na+]` came in with a relative enzymatic activity of 0.982 ± 0.28. `Cc1c(N)nc([C@H](CC(N)=O)NC[C@@H](N)C(N)=O)nc1C(=O)N[C@H](C(=O)N[C@@H](C)[C@H](O)[C@@H](C)C(=O)N[C@@H](C(=O)NCCc1nc(-c2nc(C(=O)NCCC[S+](C)C)cs2)cs1)[C@@H](C)O)[C@@H](O[C@H]1O[C@H](CO)[C@H](O)[C@@H](O)[C@H]1O[C@H]1O[C@H](CO)[C@@H](O)[C@H](OC(N)=O)[C@@H]1O)c1cnc[nH]1` displayed a relative enzymatic activity of 1.15 ± 0.074. The compound `[O-][n+]1ccccc1[S][Zn][S]c1cccc[n+]1[O-]` came in with a relative enzymatic activity of 0.973 ± 0.15. As for `CN(C)[C@@H]1C(=O)[C@@H](C(N)=O)C(=O)[C@@]2(O)C(=O)[C@H]3C(=O)c4c(O)ccc(Cl)c4[C@@](C)(O)[C@H]3C[C@@H]12`, the relative enzymatic activity was found to be 1.2 ± 0.021. As for `CCn1cc(C(=O)[O-])c(=O)c2cc3c(cc21)OCO3.[K+]`, the relative enzymatic activity worked out at 0.962 ± 0.22.

`O=S(=O)(O)O.Oc1cccc2cccnc12` showed a relative enzymatic activity of 0.951 ± 0.29.

`COP(=S)(OC)Oc1cc(Cl)c(Cl)cc1Cl` gave a relative enzymatic activity of 1.05 ± 0.2.

With `Cn1ncnc2c(=O)n(C)c(=O)nc1-2`, the relative enzymatic activity was 0.797 ± 0.21. Turning to `CCCCCCCCCCCCCCCC[n+]1ccccc1.[Cl-]`, the relative enzymatic activity turned out to be 0.0685 ± 0.0074. For `CCCCCCCCCCCCCCCC[N+](C)(C)C.[Br-]`, the relative enzymatic activity was 0.112 ± 0.021. For the compound `CNC1C(O)C(OC2C(N)CC(N)C(OC3OC(C(C)O)C(O)C(O)C3N)C2O)OCC1(C)O` (centres undefined), the relative enzymatic activity came out at 0.95 ± 0.18.

`Oc1cc(Cl)ccc1Oc1ccc(Cl)cc1Cl` had a relative enzymatic activity of 1.12 ± 0.27. The result for `Cc1nc2c(=O)n(C)c(=O)nc-2n(C)n1` reads 0.965 ± 0.26; that for `CN(C)[C@@H]1C(=O)C(C(N)=O)=C(O)[C@@]2(O)C(O)=C3C(=O)c4c(O)cccc4[C@](C)(O)[C@H]3C[C@@H]12`, 0.983 ± 0.2; that for `Cc1c(N)nc([C@H](CC(N)=O)NC[C@@H](N)C(N)=O)nc1C(=O)N[C@H](C(=O)N[C@@H](C)[C@H](O)[C@@H](C)C(=O)N[C@@H](C(=O)NCCc1nc(-c2nc(C(=O)NCCC[S+](C)C)cs2)cs1)[C@@H](C)O)[C@@H](O[C@H]1O[C@H](CO)[C@H](O)[C@@H](O)[C@H]1O[C@H]1O[C@H](CO)[C@@H](O)[C@H](OC(N)=O)[C@@H]1O)c1c[nH]cn1`, 0.537 ± 0.75. The compound `CN1C(=O)[C@]23CC4=CC=C[C@H](O)[C@H]4N2C(=O)[C@@]1(CO)SS3` registered a relative enzymatic activity of 0.973 ± 0.26. The result for `O=[N+]([O-])C(Br)(CO)CO` reads 0.946 ± 0.23; that for `CCCCCCCCCCCCCCCC[n+]1ccccc1`, 0.08 ± 0.011; that for `CC(=O)Oc1ccc(Cl)c2cccnc12`, 0.983 ± 0.21. The compound `O=C1C=C2C(=CCOC2O)O1` (centres undefined) yielded a relative enzymatic activity of 0.903 ± 0.18. The result for `CC(=O)[O][Hg][c]1ccccc1` reads 1.08 ± 0.26; that for `O=[N+]([O-])c1ccc(N(CCO)CCO)c2c1no[n+]2[O-]`, 0.923 ± 0.15. In turn, `CN[C@H]1C[C@@H](N)[C@H](O)[C@@H](O[C@@H]2O[C@H](CO)[C@H](O)[C@@H]3O[C@@]4(O[C@H]23)O[C@H]([C@@H](N)CO)[C@H](O)[C@H](O)[C@H]4O)[C@@H]1O` returned a relative enzymatic activity of 1.17 ± 0.035.
